Measurements taken from PubChem BioAssay (NCI).
About 83,000 compounds went through this panel and 20% of them were active in at least one assay; those are over-represented in the sample as a whole.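 In brief: 96-well plates, 48 h treatment, single concentration, percent growth endpoint.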 Activity calls are given as the source filed them. Rule for the calls: active = growth percent below 10; inactive = the rest.

Columns and labels:
Assay in all cases: NCI-60 one-dose screen, 48 h (100 = growth as untreated, 0 = no growth, -100 = all killed)
Settings in all cases: 10 µM unless noted
DU-145 prostate = tested on: DU-145 prostate
K-562 leukemia = tested on: K-562 leukemia
MALME-3M melanoma = tested on: MALME-3M melanoma
MDA-MB-231 breast = tested on: MDA-MB-231 breast
RXF 393 renal = tested on: RXF 393 renal
SF-268 CNS = tested on: SF-268 CNS
SF-295 CNS = tested on: SF-295 CNS
SF-539 CNS = tested on: SF-539 CNS
UACC-257 melanoma = tested on: UACC-257 melanoma
M14 melanoma = tested on: M14 melanoma
HCT-15 colon = tested on: HCT-15 colon
HT29 colon = tested on: HT29 colon
SNB-75 CNS = tested on: SNB-75 CNS
SNB-19 CNS = tested on: SNB-19 CNS
U251 CNS = tested on: U251 CNS
PC-3 prostate = tested on: PC-3 prostate
SK-MEL-5 melanoma = tested on: SK-MEL-5 melanoma
UACC-62 melanoma = tested on: UACC-62 melanoma
LOX IMVI melanoma = tested on: LOX IMVI melanoma
SK-MEL-28 melanoma = tested on: SK-MEL-28 melanoma

Measured: growth

N=C1C(c2nc(-c3ccc(Br)cc3)cs2)=C(O)CN1Cc1cccnc1
active: PC-3 prostate -6.43%
inactive: DU-145 prostate 11.9% | K-562 leukemia 49.8% | MALME-3M melanoma 34.1% | MDA-MB-231 breast 78.7% | RXF 393 renal 67.1% | SF-268 CNS 38% | SF-295 CNS 37.2% | SF-539 CNS 60.5% | UACC-257 melanoma 81% | M14 melanoma 69.3% | HCT-15 colon 87.5% | HT29 colon 65.4% | SNB-75 CNS 15.5% | SNB-19 CNS 75.9% | U251 CNS 56.7% | SK-MEL-5 melanoma 79.6% | UACC-62 melanoma 78.2% | LOX IMVI melanoma 85.3% | SK-MEL-28 melanoma 48.5%

NC(=N\N=C/c1ccccc1[N+](=O)[O-])/C(N)=N\N=C/c1ccccc1[N+](=O)[O-]
inactive: DU-145 prostate 107% | K-562 leukemia 101% | MALME-3M melanoma 146% | MDA-MB-231 breast 107% | RXF 393 renal 103% | SF-268 CNS 99.7% | SF-295 CNS 105% | SF-539 CNS 97.2% | UACC-257 melanoma 113% | M14 melanoma 111% | HCT-15 colon 105% | HT29 colon 103% | SNB-75 CNS 97.9% | SNB-19 CNS 106% | U251 CNS 108% | PC-3 prostate 102% | SK-MEL-5 melanoma 105% | UACC-62 melanoma 108% | LOX IMVI melanoma 104% | SK-MEL-28 melanoma 118%

COc1ccc(-c2nc(SCCC(C)C)nc(N/N=C\c3cccc([N+](=O)[O-])c3)c2C#N)cc1
active: SNB-75 CNS -14% | U251 CNS 8.23%
inactive: DU-145 prostate 34.1% | K-562 leukemia 56.8% | MALME-3M melanoma 50% | MDA-MB-231 breast 23.4% | RXF 393 renal 28% | SF-268 CNS 25.1% | SF-295 CNS 32.1% | SF-539 CNS 27.5% | UACC-257 melanoma 81% | M14 melanoma 61.3% | HCT-15 colon 38.7% | HT29 colon 30.3% | SNB-19 CNS 45.1% | PC-3 prostate 40.5% | SK-MEL-5 melanoma 71.1% | UACC-62 melanoma 67.5% | LOX IMVI melanoma 18.8% | SK-MEL-28 melanoma 67.5%

Cn1c2c(c3ccc(Cl)c(Cl)c31)C(C#N)C1(CCNCC1)NC2=O (stereo not given)
inactive: DU-145 prostate 69.1% | K-562 leukemia 26.1% | MALME-3M melanoma 58.1% | MDA-MB-231 breast 42.2% | RXF 393 renal 25.9% | SF-268 CNS 48.6% | SF-295 CNS 58.3% | SF-539 CNS 56.8% | UACC-257 melanoma 39.9% | M14 melanoma 16.1% | HCT-15 colon 47.2% | SNB-75 CNS 22.2% | SNB-19 CNS 57.2% | U251 CNS 47.7% | PC-3 prostate 20.5% | SK-MEL-5 melanoma 59.6% | LOX IMVI melanoma 14.2%
active: HT29 colon 9.42% | UACC-62 melanoma -46.5% | SK-MEL-28 melanoma -81.4%

O=c1c2c3c(sc2n2c(-c4cn(-c5ccccc5)nc4-c4ccc(Cl)cc4)nnc2n1Cc1ccccc1)CCCC3
inactive: DU-145 prostate 103% | K-562 leukemia 89.7% | MALME-3M melanoma 97.4% | MDA-MB-231 breast 80.3% | RXF 393 renal 94.5% | SF-268 CNS 99.7% | SF-295 CNS 98.5% | SF-539 CNS 90.3% | UACC-257 melanoma 118% | M14 melanoma 60.3% | HCT-15 colon 104% | HT29 colon 113% | SNB-75 CNS 66.8% | SNB-19 CNS 97.9% | U251 CNS 98.2% | PC-3 prostate 95.3% | SK-MEL-5 melanoma 95.8% | UACC-62 melanoma 90.6% | LOX IMVI melanoma 72.3% | SK-MEL-28 melanoma 105%

NS(=O)(=O)c1ccc(-n2nc(C(=O)N/N=C\c3ccc(F)cc3)cc2-c2ccc(Cl)cc2)cc1
inactive: DU-145 prostate 104% | K-562 leukemia 87.9% | MALME-3M melanoma 89.9% | MDA-MB-231 breast 74% | RXF 393 renal 89.5% | SF-268 CNS 88.3% | SF-295 CNS 97% | SF-539 CNS 88.1% | UACC-257 melanoma 101% | HCT-15 colon 98.4% | HT29 colon 118% | SNB-75 CNS 57.1% | SNB-19 CNS 85.5% | U251 CNS 93.3% | PC-3 prostate 81.9% | SK-MEL-5 melanoma 93.5% | UACC-62 melanoma 81.8% | LOX IMVI melanoma 90.9% | SK-MEL-28 melanoma 98.8%
active: M14 melanoma -85.9%

COc1ccc(-c2ccc3c(c2)sc2nc(-c4ccc(F)cc4)cn23)cc1
inactive: DU-145 prostate 60.3% | K-562 leukemia 76.6% | MALME-3M melanoma 101% | MDA-MB-231 breast 93.5% | RXF 393 renal 98.8% | SF-268 CNS 110% | SF-295 CNS 32.5% | SF-539 CNS 100% | UACC-257 melanoma 80.9% | M14 melanoma 98% | HCT-15 colon 74.9% | HT29 colon 82.8% | SNB-75 CNS 98.9% | SNB-19 CNS 103% | U251 CNS 83.3% | PC-3 prostate 81.7% | SK-MEL-5 melanoma 33.1% | UACC-62 melanoma 65% | LOX IMVI melanoma 102% | SK-MEL-28 melanoma 105%

CCN(CC)CCCC(C)Nc1c2ccc(Cl)cc2nc2ccc(O)cc12 (stereo not given)
active: K-562 leukemia -3.7% | RXF 393 renal -19.9% | UACC-257 melanoma -58.4% | LOX IMVI melanoma 0.124%
inactive: DU-145 prostate 41.3% | MALME-3M melanoma 51.2% | MDA-MB-231 breast 47.4% | SF-268 CNS 58.5% | SF-295 CNS 61% | SF-539 CNS 15.6% | M14 melanoma 14.2% | HCT-15 colon 42.3% | HT29 colon 48.2% | SNB-75 CNS 35.3% | SNB-19 CNS 44.8% | U251 CNS 32.5% | PC-3 prostate 48.7% | SK-MEL-5 melanoma 34.7% | UACC-62 melanoma 82.3% | SK-MEL-28 melanoma 57.5%
